# A number with no mark means an inactive call.
# Key:
# Test in all cases: log2 ratio of Biotin-Ahx-Ub-VS probe labelling (fragment/DMSO); higher = less target engagement (more negative = stronger competition), active = hit call of the paper (q ≤ 0.05, log2 ratio ≤ -1)
# Settings in all cases: compound concentration: 200 uM; treatment time: 3 h
# OTUD6B = target: T1, OTUD6B (UniProt Q8N6M0)
# T1 sequence (whole entry): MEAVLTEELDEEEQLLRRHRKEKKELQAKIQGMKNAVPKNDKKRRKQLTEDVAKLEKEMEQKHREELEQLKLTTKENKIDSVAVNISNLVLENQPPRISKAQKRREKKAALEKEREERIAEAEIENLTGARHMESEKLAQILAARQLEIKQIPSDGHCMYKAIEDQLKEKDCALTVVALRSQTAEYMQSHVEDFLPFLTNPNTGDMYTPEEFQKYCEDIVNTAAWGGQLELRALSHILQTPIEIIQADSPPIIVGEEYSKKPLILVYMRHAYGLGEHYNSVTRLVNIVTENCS
# In short: (§1)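 Each value is an average log2 ratio of fragment to vehicle, tested by unpaired t-test. The underlying Spectronaut label-free quantities were global-median-normalised, and only proteins with ≥2 unique peptides were included. Triplicate HEK293T lysate samples (495 µg) were exposed to fragment at 200 µM or vehicle for 3 h, then to Biotin-Ahx-Ub-VS at 0.5 µM final for 1 h, before NeutrAvidin enrichment of labelled DUBs, LysC and trypsin digestion, and diaPASEF LC-MS/MS.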
# OTUD7B = target: T2, OTUD7B (UniProt Q6GQQ9)
# T2 sequence (whole entry): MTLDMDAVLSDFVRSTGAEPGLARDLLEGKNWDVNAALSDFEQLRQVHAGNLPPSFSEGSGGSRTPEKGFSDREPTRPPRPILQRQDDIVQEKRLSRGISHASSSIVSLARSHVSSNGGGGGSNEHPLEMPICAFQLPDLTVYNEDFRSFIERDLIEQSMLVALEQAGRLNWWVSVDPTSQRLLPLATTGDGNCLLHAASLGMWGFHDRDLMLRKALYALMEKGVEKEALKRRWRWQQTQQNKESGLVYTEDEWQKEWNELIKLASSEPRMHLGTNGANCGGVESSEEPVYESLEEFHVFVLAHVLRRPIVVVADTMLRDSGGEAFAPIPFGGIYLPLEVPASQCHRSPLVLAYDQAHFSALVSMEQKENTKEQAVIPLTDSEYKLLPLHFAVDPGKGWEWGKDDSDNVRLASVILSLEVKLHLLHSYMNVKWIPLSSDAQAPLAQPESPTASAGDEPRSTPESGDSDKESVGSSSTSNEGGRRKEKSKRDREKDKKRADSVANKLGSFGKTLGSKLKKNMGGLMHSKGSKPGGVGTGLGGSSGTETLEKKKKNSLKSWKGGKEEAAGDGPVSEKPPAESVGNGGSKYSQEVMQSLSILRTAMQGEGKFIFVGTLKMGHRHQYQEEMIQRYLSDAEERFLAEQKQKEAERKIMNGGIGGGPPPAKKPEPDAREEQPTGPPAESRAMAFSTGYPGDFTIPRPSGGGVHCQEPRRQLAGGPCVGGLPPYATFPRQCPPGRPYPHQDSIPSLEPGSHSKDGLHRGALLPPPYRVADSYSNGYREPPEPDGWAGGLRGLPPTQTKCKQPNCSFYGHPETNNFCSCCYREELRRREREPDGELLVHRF
# In short: as §1
# PRPF8 = PRPF8 (UniProt Q6P2Q9)
# In short: as §1
# PSMD7 = target: T3, PSMD7 (UniProt P51665)
# T3 sequence (whole entry): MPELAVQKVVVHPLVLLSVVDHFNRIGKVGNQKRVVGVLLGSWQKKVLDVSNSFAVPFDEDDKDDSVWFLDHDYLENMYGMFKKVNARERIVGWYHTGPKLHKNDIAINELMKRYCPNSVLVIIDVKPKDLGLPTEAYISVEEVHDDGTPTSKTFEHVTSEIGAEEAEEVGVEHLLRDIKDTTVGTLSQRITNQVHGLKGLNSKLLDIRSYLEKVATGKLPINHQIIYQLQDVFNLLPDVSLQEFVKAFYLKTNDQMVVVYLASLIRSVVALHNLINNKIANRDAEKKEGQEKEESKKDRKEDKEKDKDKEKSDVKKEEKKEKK
# In short: as §1
# UCHL1 = UCHL1 (UniProt P09936)
# UCHL1, sequence (P09936 whole entry, looked up): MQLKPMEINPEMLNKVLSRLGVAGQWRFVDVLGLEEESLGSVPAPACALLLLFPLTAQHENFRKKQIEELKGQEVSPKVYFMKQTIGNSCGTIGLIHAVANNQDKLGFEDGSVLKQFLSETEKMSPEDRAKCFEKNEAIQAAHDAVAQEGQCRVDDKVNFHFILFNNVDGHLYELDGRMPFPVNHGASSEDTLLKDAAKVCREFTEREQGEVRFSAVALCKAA
# In short: as §1
# UCHL3 = target: T4, UCHL3 (UniProt P15374)
# T4 sequence (whole entry): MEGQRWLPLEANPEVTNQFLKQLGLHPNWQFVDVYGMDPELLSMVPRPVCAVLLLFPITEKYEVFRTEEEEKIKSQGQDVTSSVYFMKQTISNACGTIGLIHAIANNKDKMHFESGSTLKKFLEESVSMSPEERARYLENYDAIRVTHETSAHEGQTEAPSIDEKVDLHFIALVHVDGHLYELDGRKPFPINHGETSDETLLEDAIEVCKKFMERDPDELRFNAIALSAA
# In short: as §1
# UCHL5 = target: T5, UCHL5 (UniProt Q9Y5K5)
# T5 sequence (whole entry): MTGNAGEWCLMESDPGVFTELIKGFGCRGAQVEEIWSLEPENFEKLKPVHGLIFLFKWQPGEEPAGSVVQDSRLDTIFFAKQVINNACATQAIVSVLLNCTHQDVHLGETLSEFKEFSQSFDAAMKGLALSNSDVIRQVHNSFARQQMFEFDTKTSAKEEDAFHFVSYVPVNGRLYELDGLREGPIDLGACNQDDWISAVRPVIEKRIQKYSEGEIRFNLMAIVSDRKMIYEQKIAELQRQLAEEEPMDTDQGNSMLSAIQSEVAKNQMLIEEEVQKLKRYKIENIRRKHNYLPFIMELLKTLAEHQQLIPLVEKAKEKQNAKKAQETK
# In short: as §1
# USP10 = USP10 (UniProt Q14694)
# USP10, sequence (Q14694 whole entry): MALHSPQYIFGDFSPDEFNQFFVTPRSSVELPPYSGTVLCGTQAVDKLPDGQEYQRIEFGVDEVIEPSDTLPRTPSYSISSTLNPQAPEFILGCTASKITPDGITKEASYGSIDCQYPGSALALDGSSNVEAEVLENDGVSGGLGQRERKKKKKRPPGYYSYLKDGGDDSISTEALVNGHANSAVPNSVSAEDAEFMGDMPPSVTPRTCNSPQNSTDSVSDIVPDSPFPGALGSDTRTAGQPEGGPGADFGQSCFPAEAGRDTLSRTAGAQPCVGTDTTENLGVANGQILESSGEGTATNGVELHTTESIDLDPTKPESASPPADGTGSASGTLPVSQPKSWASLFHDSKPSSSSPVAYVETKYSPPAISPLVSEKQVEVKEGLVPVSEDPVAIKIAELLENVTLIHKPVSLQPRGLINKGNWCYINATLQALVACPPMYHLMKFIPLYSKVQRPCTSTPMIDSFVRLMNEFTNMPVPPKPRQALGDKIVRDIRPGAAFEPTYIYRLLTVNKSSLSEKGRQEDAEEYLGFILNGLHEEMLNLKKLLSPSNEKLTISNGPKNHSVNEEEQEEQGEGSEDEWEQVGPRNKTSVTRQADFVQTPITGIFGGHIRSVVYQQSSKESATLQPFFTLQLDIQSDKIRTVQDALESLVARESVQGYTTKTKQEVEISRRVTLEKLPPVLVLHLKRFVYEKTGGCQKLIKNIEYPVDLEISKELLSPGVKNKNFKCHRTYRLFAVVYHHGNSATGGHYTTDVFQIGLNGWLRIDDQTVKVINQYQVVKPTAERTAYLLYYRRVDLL
# In short: as §1
# USP15 = target: T6, USP15 (UniProt Q9Y4E8)
# T6 sequence (whole entry): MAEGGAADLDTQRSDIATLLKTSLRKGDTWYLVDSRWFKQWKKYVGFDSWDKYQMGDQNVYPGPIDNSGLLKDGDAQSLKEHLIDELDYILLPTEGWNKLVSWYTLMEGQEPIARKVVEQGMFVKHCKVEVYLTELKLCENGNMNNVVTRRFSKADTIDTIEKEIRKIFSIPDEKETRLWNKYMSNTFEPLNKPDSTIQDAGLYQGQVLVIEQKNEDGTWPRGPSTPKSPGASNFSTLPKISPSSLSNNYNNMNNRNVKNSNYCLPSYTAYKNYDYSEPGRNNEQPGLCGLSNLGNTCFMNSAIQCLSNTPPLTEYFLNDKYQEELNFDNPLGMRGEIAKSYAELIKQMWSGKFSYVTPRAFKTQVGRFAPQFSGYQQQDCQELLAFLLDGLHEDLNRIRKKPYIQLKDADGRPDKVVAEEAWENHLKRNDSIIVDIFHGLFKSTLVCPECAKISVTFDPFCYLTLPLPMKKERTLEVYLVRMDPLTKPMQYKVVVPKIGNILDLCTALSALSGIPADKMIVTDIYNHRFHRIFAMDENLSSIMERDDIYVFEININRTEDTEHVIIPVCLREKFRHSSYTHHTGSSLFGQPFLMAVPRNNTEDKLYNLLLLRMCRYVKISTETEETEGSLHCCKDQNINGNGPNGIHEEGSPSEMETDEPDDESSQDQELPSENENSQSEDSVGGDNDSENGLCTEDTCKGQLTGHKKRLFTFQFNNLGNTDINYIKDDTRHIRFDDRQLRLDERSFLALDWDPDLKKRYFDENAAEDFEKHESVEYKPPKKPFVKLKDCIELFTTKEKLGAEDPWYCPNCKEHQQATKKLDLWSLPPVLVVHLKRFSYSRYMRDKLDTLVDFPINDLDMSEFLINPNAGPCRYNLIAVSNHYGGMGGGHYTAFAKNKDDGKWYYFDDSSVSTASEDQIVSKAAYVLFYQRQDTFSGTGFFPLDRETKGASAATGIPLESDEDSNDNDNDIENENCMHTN
# In short: as §1
# USP16 = USP16 (UniProt Q9Y5T5)
# USP16, sequence (Q9Y5T5 whole entry, looked up): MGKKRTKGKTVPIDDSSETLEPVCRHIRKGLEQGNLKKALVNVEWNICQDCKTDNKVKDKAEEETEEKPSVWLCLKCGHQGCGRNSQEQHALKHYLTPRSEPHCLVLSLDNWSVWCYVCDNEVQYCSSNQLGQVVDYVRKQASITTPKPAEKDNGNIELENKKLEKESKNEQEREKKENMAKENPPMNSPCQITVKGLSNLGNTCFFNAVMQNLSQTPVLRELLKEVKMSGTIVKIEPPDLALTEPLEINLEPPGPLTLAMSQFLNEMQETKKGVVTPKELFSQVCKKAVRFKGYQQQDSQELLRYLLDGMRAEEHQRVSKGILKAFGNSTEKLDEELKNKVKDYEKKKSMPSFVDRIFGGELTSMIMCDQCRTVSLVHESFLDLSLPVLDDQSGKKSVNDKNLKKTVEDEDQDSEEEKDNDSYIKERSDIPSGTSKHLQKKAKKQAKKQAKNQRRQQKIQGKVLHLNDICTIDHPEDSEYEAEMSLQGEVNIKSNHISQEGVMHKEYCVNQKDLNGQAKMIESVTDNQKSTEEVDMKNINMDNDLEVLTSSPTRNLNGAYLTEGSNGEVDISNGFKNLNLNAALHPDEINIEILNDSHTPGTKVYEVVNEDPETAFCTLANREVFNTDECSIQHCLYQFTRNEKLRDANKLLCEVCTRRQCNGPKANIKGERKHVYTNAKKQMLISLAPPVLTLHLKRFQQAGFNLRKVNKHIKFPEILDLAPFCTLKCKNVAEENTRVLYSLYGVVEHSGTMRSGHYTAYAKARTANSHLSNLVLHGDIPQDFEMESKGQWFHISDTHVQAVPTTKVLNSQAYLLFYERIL
# In short: as §1
smiles,measurement,setting,value
O=C(CCl)NC1CCC2(CC1)OCCO2,log2 ratio of Biotin-Ahx-Ub-VS probe labelling,OTUD6B,-0.272
same,log2 ratio of Biotin-Ahx-Ub-VS probe labelling,OTUD7B,-0.893
same,log2 ratio of Biotin-Ahx-Ub-VS probe labelling,PRPF8,-0.267
same,log2 ratio of Biotin-Ahx-Ub-VS probe labelling,PSMD7,-0.147
same,log2 ratio of Biotin-Ahx-Ub-VS probe labelling,UCHL1,-1.25 (active)
same,log2 ratio of Biotin-Ahx-Ub-VS probe labelling,UCHL3,-0.0419
same,log2 ratio of Biotin-Ahx-Ub-VS probe labelling,UCHL5,-0.477
same,log2 ratio of Biotin-Ahx-Ub-VS probe labelling,USP10,-0.165
same,log2 ratio of Biotin-Ahx-Ub-VS probe labelling,USP15,-0.308
same,log2 ratio of Biotin-Ahx-Ub-VS probe labelling,USP16,-0.00437
